About 83,000 compounds went through this panel and 20% of them were active in at least one assay; those are over-represented in the sample as a whole.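 Single-concentration screen, 48 h exposure, 96-well plates. Endpoint: percent growth. Below 10 = active.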 Activity calls are given as the source filed them.
Experiments:
Test in all cases: NCI-60 one-dose screen, 48 h (100 = growth as untreated, 0 = no growth, -100 = all killed)
Conditions in all cases: 10 µM unless noted
[1] = test system: DU-145 prostate
[2] = test system: K-562 leukemia
[3] = test system: MALME-3M melanoma
[4] = test system: MDA-MB-231 breast
[5] = test system: SF-268 CNS
[6] = test system: SF-295 CNS
[7] = test system: SF-539 CNS
[8] = test system: UACC-257 melanoma
[9] = test system: M14 melanoma

Measured: growth

O=c1[nH]nc(-c2ccc(Cl)cc2)cc1Cc1cccc([N+](=O)[O-])c1
inactive: [1] 98.7% | [2] 94.2% | [3] 119% | [4] 72.6% | [5] 95.4% | [6] 92.4% | [7] 98.5% | [8] 97% | [9] 107%

O=S(=O)(NCCNc1nccc(-c2c(-c3ccc(F)c(O)c3)nc3sccn23)n1)c1ccccc1
active: [3] 1.46%
inactive: [1] 77.5% | [2] 37.2% | [4] 51.6% | [5] 84.5% | [6] 110% | [7] 94.3% | [8] 16.2% | [9] 14.5%

COc1ccc(/C=C(/c2ccccc2)[N+](=O)[O-])cc1
inactive: [5] 47.6% | [6] 33.2% | [9] 42.8%
active: [1] -85.5% | [2] -7.82% | [3] -44.2% | [4] -49.3% | [7] -89.2% | [8] -0.12%

Cn1c(COC(=O)NCCN2CCOCC2)nc2c(N3CCOCC3)nc(-c3ccccc3)nc21
active: [1] -81.6% | [2] 0.451% | [3] -91.9% | [4] -88.9% | [5] -36.8% | [7] -98.7% | [8] -46.6% | [9] -75.9%
inactive: [6] 57%

Source: PubChem BioAssay (NCI)
